Screens from PubChem BioAssay.
SENP8 block-1: SENP8 protease inhibitors, primary screen, biochemical, luminescence; purified SENP8, Z-RLRGG-aminoluciferin cleavage; inhibition, % at 10 µM; actives 1.2% (n = 330,000); in the data active means inhibition above about 50%
SENP8 block-2: human SENP8 protease inhibitors, primary screen, biochemical, fluorescence, Nedd8 protein substrate, uHTS. AID 602440, 2012. recombinant SENP8. actives 0.64% (n = 360,000). inhibition, % at 20 µM; in the data active means inhibition mostly above about 40%, no sharp cut-off; inactive means mostly below about 27%
SENP6 block: SENP6 protease inhibitors, primary screen, biochemical, luminescence, uHTS. Sentrin-specific protease 6 (Homo sapiens), Q9GZR1. Recombinant SENP6 catalytic domain, aminoluciferin luminescence. inhibition, % at 10 µM. actives 1.8% (n = 330,000);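 active means inhibition above about 50% at the single tested dose, limit read from the data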;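 further: plate controls were DMSO wells with enzyme for no effect and DMSO wells lacking enzyme for full effect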
Target sequence (Q9GZR1 628-1112 limits assumed): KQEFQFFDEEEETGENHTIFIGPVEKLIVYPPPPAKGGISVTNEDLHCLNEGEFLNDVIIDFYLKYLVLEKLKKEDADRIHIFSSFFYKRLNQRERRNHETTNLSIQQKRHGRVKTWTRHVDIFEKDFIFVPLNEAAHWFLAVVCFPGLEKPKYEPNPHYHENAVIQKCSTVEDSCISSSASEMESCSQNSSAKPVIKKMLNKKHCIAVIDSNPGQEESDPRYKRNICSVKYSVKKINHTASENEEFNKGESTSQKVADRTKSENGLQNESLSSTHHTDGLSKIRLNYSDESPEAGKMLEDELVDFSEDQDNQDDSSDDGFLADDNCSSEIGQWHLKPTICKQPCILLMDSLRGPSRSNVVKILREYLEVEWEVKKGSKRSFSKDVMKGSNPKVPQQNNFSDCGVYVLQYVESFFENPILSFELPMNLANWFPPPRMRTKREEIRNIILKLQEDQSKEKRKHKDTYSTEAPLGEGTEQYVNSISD
SENP7 block: SENP7 protease inhibitors, primary screen, biochemical, luminescence, uHTS. AID 434973, 2010. inhibition, % at 5 µM. recombinant SENP7, Z-RLRGG-aminoluciferin luminescence, 40 min. Sentrin-specific protease 7 (Homo sapiens), Q9BQF6. actives 1.5% (n = 330,000);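 active means inhibition above about 50% at the single test dose, limit read from the data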;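 further: plate controls were DMSO with enzyme for no effect and no enzyme buffer wells for full effect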
HSP90 inh: HSP90 inhibitors, primary screen, cell lysate, luminescence; Rabbit reticulocyte lysate, luciferase refolding luminescence, 3 h; inhibition, % at 5.6 µM; actives 0.91% (n = 290,000); AID 1789, 2009;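 active means inhibition above the screen-wide mean plus 3 SD, computed separately per campaign, cut at about 16% in these data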;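 further: 0% = DMSO wells and 100% = 60 µM geldanamycin wells; inhibitors lower the luminescence because luciferase stays unfolded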
SENP8 conf: SENP8 protease inhibitors, retest, confirmation, biochemical, luminescence, single concentration; actives 40% (n = 6,200); Recombinant SENP8, Z-RLRGG-aminoluciferin luminescence, 60 min; shares compounds with SENP7 block; inhibition, % at 12.5 µM;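 active means mean inhibition across replicates above about 50%, limit read from the data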
SENP6 confirm: SENP6 protease inhibitors, confirmation, biochemical, luminescence, single concentration. shares compounds with SENP7 block. recombinant SENP6, Z-RLRGG-aminoluciferin luminescence. inhibition, % at 12.5 µM. actives 58% (n = 6,200). AID 488915, 2010
SENP7 confirm: SENP7 protease inhibitors, retest, confirmation, biochemical, luminescence, single concentration. shares compounds with SENP7 block. recombinant SENP7, Z-RLRGG-aminoluciferin luminescence, 40 min. inhibition, % at 12.5 µM. actives 69% (n = 6,200)
Casp3 SENP sel: caspase-3 protease inhibitors, confirmation, selectivity assay for SENP inhibitor project, biochemical, single concentration; shares compounds with SENP7 block; purified caspase-3, Z-DEVD-aminoluciferin luminescence, 60 min; inhibition, % at 12.5 µM; actives 60% (n = 6,200);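 active means mean inhibition above about 50%, limit read from the data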;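 further: plate controls were enzyme with DMSO for no effect and wells without caspase-3 for full effect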
SENP luc ctr: interferes with luciferase luminescence in SENP counter-screen; shares compounds with SENP7 block; Pre-incubated SENP8/Z-RLRGG-aminoluciferin, luciferase luminescence interference; inhibition, % at 12.5 µM; actives 39% (n = 6,200);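 active means mean inhibition above about 50% when retested at one dose, limit read from the data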;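 further: plate controls were DMSO wells with completed reaction for no effect and substrate without enzyme for full effect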
Starred values were filed as active, the others as inactive; i = inactive; nt = not tested or not shown. An excerpt weighted towards active compounds, which were near 2.7% of everything screened.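 How the source made its calls, unless noted: active means mean inhibition above about 50% in the one-dose retest (limit read from the data); inactive means the rest.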

SMILES	SENP8 block-1	SENP8 block-2	SENP6 block	SENP7 block	HSP90 inh	SENP8 conf	SENP6 confirm	SENP7 confirm	Casp3 SENP sel	SENP luc ctr
COc1ccc(S(=O)(=O)N2CCCN(CC(=O)Nc3cc(NC(C)=O)ccc3OC)CC2)cc1	-1	18	-18	-3	6	nt	nt	nt	nt	nt
COc1cc(/C=N/NC(=O)c2cccs2)ccc1O	-1	35	20	6	-4	nt	nt	nt	nt	nt
CC(NC1CCN(Cc2ccccc2)CC1)c1ccc(F)cc1 (configuration not stated)	-4	12	-9	6	3	nt	nt	nt	nt	nt
O=C1c2ccccc2C(=O)c2c1cccc2-n1nnc2ccccc21	0	32	-11	5	-2	nt	nt	nt	nt	nt
C/C(=N\NC(=O)c1ccccc1C)c1cccc([N+](=O)[O-])c1	6	9	16	15	0	nt	nt	nt	nt	nt
COc1ccc(C(=O)O/N=C(/c2cccs2)C(C)(C)C)cc1	3	20	-55	1	-1	nt	nt	nt	nt	nt
Cc1ccc(NC(=O)c2sc(N)nc2C)cc1	13	17	0	32	-3	nt	nt	nt	nt	nt
Nc1ccc(-c2nc3ccc([N+](=O)[O-])cc3[nH]2)cc1	30	37	50*	42	0	41	38	73*	47	39
Cc1ccn2cc(-c3ccc(NC(=O)c4ccco4)cc3)nc2c1	48	-51	76*	64*	-1	55*	53*	86*	74*	16
COC(=O)[C@H](CCSC)NC(=O)Cn1ccc(NC(=O)OCc2ccccc2)nc1=O	0	10	11	3	nt	nt	nt	nt	nt	nt
COc1ccc(NC(=O)C(NS(=O)(=O)c2ccc3c(c2)CCCN3C(C)=O)C(C)C)c(OC)c1 (configuration not stated)	1	29	-4	102*	1	-25	-10	1	-2	-5
CC(NC(=O)C(=O)NCCCn1ccnc1)c1ccccc1 (configuration not stated)	-11	24	-13	-10	1	nt	nt	nt	nt	nt
Cc1ccc(C(=O)Nc2ccc(S(=O)(=O)NC3=NCCCCC3)cc2)cc1S(=O)(=O)N1CCOCC1	-8	-4	-11	2	nt	nt	nt	nt	nt	nt
NC(=O)c1ccccc1NC(=O)Nc1ccc(F)c(Cl)c1	92*	-416	92*	96*	0	64*	88*	99*	90*	91*
COC(=O)CCc1nc2c(C#N)c(-c3ccc(Cl)cc3)ccn2n1	-3	-158	-9	4	3	nt	nt	nt	nt	nt
COc1ccc(OC)c(/C=N/NC(=O)c2[nH]ncc2Br)c1	-7	-414	-32	4	3	nt	nt	nt	nt	nt
O=C(COC(=O)Cn1cnc2ccccc21)Nc1cc2c(cc1Cl)C(=O)c1ccccc1C2=O	61*	16	71*	90*	-3	58*	67*	86*	73*	14
COc1ccc(N2C(=S)N(C(=O)c3ccccc3)C(=Nc3ccccc3)C2=Nc2ccccc2)cc1	73*	15	83*	92*	-3	67*	82*	96*	93*	60*
CSc1cccc(NC(=O)/C=C/c2ccc(Cl)cc2)c1	38	9	66*	59*	-3	54*	59*	84*	33	51*
COc1cccc(C(=O)Nc2ccc(C3CC3(Cl)Cl)cc2)c1 (configuration not stated)	92*	12	85*	94*	-2	96*	97*	103*	92*	40
